According to PubChem BioAssay AID493170 (National Center for Advancing Translational Sciences (NCATS), 2011):
Records with an inconclusive call do not appear. Active and inactive are the calls of the source. Calls follow the shape of the dose curve; as a rule, active = well fitted inhibition curve with a large enough effect; inconclusive = small, poorly fitted or top-dose-only effect, or effect the other way; inactive = flat fitted curve, though single readings scatter.

What follows are compounds tested against Ubiquitin carboxyl-terminal hydrolase 2 (Homo sapiens) (UniProt O75604) (assay: Ub-rhodamine 110 based assay for inhibitors Ubiquitin-specific Protease USP2a). Conditions: USP2a Ub-rhodamine110 cleavage, fluorescence; series mostly up to 38.3 µM.
Sequence of Ubiquitin carboxyl-terminal hydrolase 2 (Homo sapiens) (O75604 whole entry, looked up): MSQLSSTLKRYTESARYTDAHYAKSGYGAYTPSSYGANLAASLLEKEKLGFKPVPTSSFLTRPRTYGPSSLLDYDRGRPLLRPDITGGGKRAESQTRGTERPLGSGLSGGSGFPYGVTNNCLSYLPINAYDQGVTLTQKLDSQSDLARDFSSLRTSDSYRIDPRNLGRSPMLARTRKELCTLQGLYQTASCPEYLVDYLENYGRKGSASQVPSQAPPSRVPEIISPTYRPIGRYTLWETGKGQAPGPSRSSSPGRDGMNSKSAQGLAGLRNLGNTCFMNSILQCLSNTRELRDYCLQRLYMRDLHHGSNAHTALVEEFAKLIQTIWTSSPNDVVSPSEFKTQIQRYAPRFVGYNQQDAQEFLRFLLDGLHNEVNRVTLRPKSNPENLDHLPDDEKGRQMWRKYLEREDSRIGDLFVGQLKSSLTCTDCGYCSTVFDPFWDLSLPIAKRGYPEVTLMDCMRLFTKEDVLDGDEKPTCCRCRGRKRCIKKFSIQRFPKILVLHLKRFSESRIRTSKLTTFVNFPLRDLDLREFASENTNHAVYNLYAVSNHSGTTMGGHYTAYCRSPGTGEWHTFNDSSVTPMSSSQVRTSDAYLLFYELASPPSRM
Outline: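 5 nM USP2a preincubated with compounds for 30 min at RT in 20 mM Tris-HCl pH 8.0, 2 mM CaCl2, 2 mM beta-mercaptoethanol, 0.05% CHAPS. Cleavage of 150 nM Ub-rhodamine 110 read kinetically (Ex 485/Em 531) for 7 min.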
Also: nearly all actives have a fitted effect of over 50% in size.
Potency is read from the fitted curve at half-maximal effect.

Potency, active:
CCc1cc(C(=O)N=Nc2c(O)[nH]c3ccc([N+](=O)[O-])cc23)c2ccccc2n1 11.2 µM
O=C(N/N=C/c1ccc(F)cc1)c1cc(-c2ccco2)nc2ccccc12 2 µM
Cc1cc(NS(=O)(=O)c2ccc(Nc3nc(-c4ccc(C)c(C)c4)cs3)cc2)no1 10 µM
Cc1ccc(S(=O)(=O)Nc2ccccc2-c2ccccc2NS(=O)(=O)c2ccc(C)cc2)cc1 8.91 µM
O=C(Nc1nnc(SCCC2OCCO2)s1)C1CC(=O)N(c2ccc(F)cc2)C1 (centres undefined) 7.94 µM
Cc1ccc(S(=O)(=O)N2[C@@H](c3ccc(Cl)cc3)C(C(=O)O)=CC[C@H]2c2ccc(C(C)C)cc2)cc1 10 µM
O=C1/C(=C/C=C/c2ccco2)SC(=S)N1c1ccc(O)cc1 3.55 µM
N#C/C(=C(/O)CSc1nnc(Cc2cccs2)n1C1CCCCC1)c1nc2ccccc2[nH]1 7.08 µM
Cc1noc(/C=C/c2ccco2)c1S(=O)(=O)N1CCC(C(=O)N2CCc3ccccc3C2)CC1 7.94 µM
O=C1COc2ccc(C(=O)COC(=O)/C=C/c3ccc(Br)o3)cc2N1 2.24 µM
O=C(Nc1ccc(N2CCCC2)cc1)c1ccc(Br)cc1 8.91 µM
CN=c1scc(-c2ccccc2F)n1/N=C/c1ccc(O)c(O)c1O 7.08 µM
O=C(O)C(Cc1ccccc1)N1C(=O)/C(=C/C=C/c2ccco2)SC1=S (centres undefined) 11.2 µM

Potency, inactive:
CC1CCN(c2ccc3c(c2)S(=O)(=O)c2cccc(C(=O)NC4CC4)c2C3=O)CC1
COc1ccc(NC(=O)CN(Cc2ccccc2)S(C)(=O)=O)cc1
CC(C)(C)NC(=O)C(c1ccco1)N(C(=O)c1ccc(CN2CCOCC2)o1)c1ccccc1 (centres undefined)
Cc1n[nH]c(C)c1S(=O)(=O)N1CCCC(C(=O)Nc2nccs2)C1 (centres undefined)
Cc1ccc(S(=O)(=O)Nc2cc(C)c(O)c(S(=O)(=O)c3ccc(C)cc3)c2)cc1
O/N=C/c1ccccc1OCc1ccccc1F
NC(=O)c1ncc(C(F)(F)F)cc1Oc1cccc(F)c1
Cc1c(N=C/C=C2\N(C)c3ccccc3C2(C)C)c(=O)n(-c2ccccc2)n1C
CCC(C)(C(=O)NC1CCCCC1)N(C(=O)C1CCC(=O)N1)c1ccccc1 (centres undefined)
C=CCOc1cccc(C2C(C(=O)c3ccco3)=C(O)C(=O)N2CCN(CC)CC)c1 (centres undefined)
Cc1cccn2c(=O)c3cc(C(=O)NCCN4CCOCC4)c(=N)n(CCN4CCOCC4)c3nc12
O=C(COc1ccccc1)Nc1nnc(-c2ccc(Cl)s2)o1
CC(OC(=O)CN(C)S(=O)(=O)c1ccc(Cl)cc1)C(=O)Nc1ccc(N2CCOCC2)cc1 (centres undefined)
O=C(NC1CCCCC1)C(c1ccco1)N(Cc1ccco1)C(=O)c1ccco1 (centres undefined)
Cc1cccc(N2CCN(C(=O)CCc3nc4ccccc4[nH]3)CC2C)c1 (centres undefined)
Nc1cc(=O)[nH]c(SCc2cccc(Cl)c2)n1
Cc1ccc(S(=O)(=O)Nc2ccc(N3CCOCC3)cc2)cc1
Cc1nc(NC(C)C)c2cnn(CCc3ccccc3)c2n1
COc1ccc(CCN2CC(C#N)=C3c4cc(OC)c(OC)cc4CCN3C2)cc1OC
Cc1ccccc1N=C1NC(=O)CS1
CCN(CC)S(=O)(=O)c1ccc(Cl)c(NC(=O)COC(=O)c2c(C)noc2C)c1
COCc1c(C(=O)OCC(=O)c2c(N)n(CC(C)C)c(=O)n(C)c2=O)oc2ccccc12
CC(=O)COc1ccc2c(-c3ccccc3)cc(=O)oc2c1
CC(C)C(=O)Nc1ccc(C(=O)N2CCCCCC2)cc1
O=C(/C=N/O)NCc1cccnc1
O=C(N/N=C1\CC(c2ccccc2)Oc2ccccc21)c1ccc(O)cc1 (centres undefined)
